From PubChem BioAssay come the findings set out here.

The structures appear in SMILES notation. The source made the active and inactive calls.

In experiment [1] the test system is Noggin (protein binding on small-molecule microarray). Briefly: Noggin binders on small-molecule microarray, primary screen, biochemical, 635/667 nm fluorescence (AID 1095).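 Further: score merges 667 nm feature fluorescence with signal to noise over triplicate slides.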 Conditions: 635 nm fluorescence, higher = more signal.
In experiment [2] the target is Neurogenic locus notch homolog protein 3 (Homo sapiens) (UniProt Q9UM47). Briefly: NOTCH3 binders on small-molecule microarray, primary screen, biochemical, 635/667 nm fluorescence (AID 1096). To be noted: NOTCH3 binding, 635 nm fluorescence, higher = more signal.
Sequence of Neurogenic locus notch homolog protein 3 (Homo sapiens) (Q9UM47 whole entry, looked up): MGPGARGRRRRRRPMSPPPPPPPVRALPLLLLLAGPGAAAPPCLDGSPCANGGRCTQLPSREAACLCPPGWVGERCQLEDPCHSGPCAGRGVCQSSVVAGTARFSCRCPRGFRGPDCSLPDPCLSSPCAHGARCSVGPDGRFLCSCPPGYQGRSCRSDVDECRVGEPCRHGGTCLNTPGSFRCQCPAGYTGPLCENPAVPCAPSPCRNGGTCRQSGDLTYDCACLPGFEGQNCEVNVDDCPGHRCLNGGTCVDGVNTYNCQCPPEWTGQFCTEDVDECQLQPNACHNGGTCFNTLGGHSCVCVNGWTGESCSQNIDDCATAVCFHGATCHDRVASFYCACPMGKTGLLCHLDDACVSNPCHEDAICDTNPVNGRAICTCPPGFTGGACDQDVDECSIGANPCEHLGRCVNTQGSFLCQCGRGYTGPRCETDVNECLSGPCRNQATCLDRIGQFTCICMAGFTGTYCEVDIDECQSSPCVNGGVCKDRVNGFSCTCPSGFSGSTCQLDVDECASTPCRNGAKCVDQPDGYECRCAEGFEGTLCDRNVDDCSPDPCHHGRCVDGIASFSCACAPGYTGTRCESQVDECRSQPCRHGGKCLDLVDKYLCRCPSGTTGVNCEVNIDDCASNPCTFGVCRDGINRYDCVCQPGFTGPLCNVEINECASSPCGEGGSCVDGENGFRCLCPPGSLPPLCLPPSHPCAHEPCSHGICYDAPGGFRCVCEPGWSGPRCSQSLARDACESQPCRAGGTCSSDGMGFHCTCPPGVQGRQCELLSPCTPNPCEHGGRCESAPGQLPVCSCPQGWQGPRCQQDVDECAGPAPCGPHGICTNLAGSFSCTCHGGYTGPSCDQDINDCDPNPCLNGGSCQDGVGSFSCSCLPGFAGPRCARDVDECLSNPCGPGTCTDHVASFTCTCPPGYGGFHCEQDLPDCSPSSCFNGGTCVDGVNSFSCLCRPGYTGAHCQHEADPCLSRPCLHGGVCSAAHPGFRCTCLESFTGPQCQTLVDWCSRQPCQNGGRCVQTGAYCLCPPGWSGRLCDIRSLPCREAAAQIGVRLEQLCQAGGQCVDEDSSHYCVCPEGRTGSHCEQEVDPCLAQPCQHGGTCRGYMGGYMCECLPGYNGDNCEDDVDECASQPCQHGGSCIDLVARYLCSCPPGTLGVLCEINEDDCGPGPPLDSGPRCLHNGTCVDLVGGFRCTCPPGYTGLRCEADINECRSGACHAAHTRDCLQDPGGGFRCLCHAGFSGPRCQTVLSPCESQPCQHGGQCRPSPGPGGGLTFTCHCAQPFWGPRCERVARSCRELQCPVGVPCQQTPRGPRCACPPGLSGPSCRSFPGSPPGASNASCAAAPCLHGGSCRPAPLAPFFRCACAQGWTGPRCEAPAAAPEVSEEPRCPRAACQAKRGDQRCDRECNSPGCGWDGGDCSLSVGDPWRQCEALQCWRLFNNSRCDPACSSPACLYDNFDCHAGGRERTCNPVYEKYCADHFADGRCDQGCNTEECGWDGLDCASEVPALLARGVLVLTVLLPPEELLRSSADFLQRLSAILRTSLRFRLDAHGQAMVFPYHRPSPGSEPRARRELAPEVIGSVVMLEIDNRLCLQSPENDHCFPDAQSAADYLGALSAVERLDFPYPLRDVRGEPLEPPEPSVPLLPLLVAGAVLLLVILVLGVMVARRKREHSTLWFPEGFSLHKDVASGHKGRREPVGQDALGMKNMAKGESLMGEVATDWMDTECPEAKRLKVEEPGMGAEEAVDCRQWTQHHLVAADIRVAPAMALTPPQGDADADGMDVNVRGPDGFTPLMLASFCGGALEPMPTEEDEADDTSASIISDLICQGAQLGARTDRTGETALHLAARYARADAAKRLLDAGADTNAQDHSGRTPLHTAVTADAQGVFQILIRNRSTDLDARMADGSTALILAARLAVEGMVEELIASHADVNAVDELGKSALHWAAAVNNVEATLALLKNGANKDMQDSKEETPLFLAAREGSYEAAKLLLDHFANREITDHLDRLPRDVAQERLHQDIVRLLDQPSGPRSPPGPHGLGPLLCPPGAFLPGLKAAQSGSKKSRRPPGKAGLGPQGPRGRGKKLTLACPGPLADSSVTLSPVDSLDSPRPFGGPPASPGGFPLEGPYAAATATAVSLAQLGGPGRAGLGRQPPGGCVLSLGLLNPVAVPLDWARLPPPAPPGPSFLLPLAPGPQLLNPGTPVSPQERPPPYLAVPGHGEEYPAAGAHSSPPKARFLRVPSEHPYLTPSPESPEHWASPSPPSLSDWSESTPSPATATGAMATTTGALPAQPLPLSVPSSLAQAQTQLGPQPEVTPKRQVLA
Experiment [3] is described as follows: small-molecule microarray binders of probe aEGFR, primary screen, biochemical, biotinylated probe, 635/667 nm fluorescence (AID 1097).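 Further: probe is a biotinylated anti-EGFR antibody binding compounds printed on slides; score combines fluorescence near 667 nm and signal to noise of each spot.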 Conditions: higher = more signal.
Experiment [4] concerns Plasmodium falciparum Sir2 (PF13_0152, Sir2A). Kind of experiment: pfSir2 binders on small-molecule microarrays, primary screen, biochemical, small-molecule microarray, 635 nm fluorescence (AID 1098).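 Further: score merges spot fluorescence intensity with its signal-to-noise ratio.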 To be noted: small-molecule microarray binding, fluorescence 635 nm; higher = more signal.
Experiment [5] is described as follows: small-molecule microarray binders of probe aDKK1, primary screen, biochemical, biotinylated probe, 635/667 nm fluorescence (AID 1099).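 Further: score merges 667nm spot fluorescence with signal to noise across triplicate slides.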 To be noted: higher = more signal.
Experiment [6] is described as follows: small-molecule microarray binders of probe aCHRDL2, primary screen, biochemical, biotinylated probe, 635/667 nm fluorescence (AID 1100). To be noted: higher = more signal.
A short description of experiment [7]: splicing luciferase reporter signal modulators, primary screen, spliceosome inhibition project, cell-based, HEK293, splice +/- reporter (AID 1101).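 Further: HEK293 cells carrying a splicing-competent luciferase reporter gene; test concentration not given here.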 To be noted: luminescence, 24 h, higher = more signal, called active from +8 up or from −8 down. (A reporter such as luciferase makes a cellular process visible.)
Experiment [8] concerns the target Fibroblast growth factor 10 (Homo sapiens) (UniProt O15520). Kind of experiment: FGF10 binders on small-molecule microarrays, primary screen, biochemical, small-molecule microarray, 635 nm fluorescence (AID 1102). To be noted: FGF10 binding, fluorescence 635 nm, higher = more signal.
In experiment [9] the test system is glycogen synthase kinase-3 (GSK3A per assay name; protocol says GSK3B). Briefly: GSK3 binders on small-molecule microarrays, primary screen, biochemical, small-molecule microarray, 635 nm fluorescence, GSK3A (AID 1103). Further: the record names both GSK3A and GSK3B. To be noted: small-molecule microarray binding, fluorescence 635 nm; higher = more signal.
The target of experiment [10] is Epidermal growth factor receptor (Homo sapiens) (UniProt P00533). Briefly: EGFR binders on small-molecule microarrays, primary screen, biochemical, small-molecule microarray, 635 nm fluorescence (AID 1104).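 Further: score merges 667 nm emission intensity with spot signal to noise over triplicate slides.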 Conditions: EGFR binding, higher = more signal.
Sequence of Epidermal growth factor receptor (Homo sapiens) (P00533 whole entry, looked up): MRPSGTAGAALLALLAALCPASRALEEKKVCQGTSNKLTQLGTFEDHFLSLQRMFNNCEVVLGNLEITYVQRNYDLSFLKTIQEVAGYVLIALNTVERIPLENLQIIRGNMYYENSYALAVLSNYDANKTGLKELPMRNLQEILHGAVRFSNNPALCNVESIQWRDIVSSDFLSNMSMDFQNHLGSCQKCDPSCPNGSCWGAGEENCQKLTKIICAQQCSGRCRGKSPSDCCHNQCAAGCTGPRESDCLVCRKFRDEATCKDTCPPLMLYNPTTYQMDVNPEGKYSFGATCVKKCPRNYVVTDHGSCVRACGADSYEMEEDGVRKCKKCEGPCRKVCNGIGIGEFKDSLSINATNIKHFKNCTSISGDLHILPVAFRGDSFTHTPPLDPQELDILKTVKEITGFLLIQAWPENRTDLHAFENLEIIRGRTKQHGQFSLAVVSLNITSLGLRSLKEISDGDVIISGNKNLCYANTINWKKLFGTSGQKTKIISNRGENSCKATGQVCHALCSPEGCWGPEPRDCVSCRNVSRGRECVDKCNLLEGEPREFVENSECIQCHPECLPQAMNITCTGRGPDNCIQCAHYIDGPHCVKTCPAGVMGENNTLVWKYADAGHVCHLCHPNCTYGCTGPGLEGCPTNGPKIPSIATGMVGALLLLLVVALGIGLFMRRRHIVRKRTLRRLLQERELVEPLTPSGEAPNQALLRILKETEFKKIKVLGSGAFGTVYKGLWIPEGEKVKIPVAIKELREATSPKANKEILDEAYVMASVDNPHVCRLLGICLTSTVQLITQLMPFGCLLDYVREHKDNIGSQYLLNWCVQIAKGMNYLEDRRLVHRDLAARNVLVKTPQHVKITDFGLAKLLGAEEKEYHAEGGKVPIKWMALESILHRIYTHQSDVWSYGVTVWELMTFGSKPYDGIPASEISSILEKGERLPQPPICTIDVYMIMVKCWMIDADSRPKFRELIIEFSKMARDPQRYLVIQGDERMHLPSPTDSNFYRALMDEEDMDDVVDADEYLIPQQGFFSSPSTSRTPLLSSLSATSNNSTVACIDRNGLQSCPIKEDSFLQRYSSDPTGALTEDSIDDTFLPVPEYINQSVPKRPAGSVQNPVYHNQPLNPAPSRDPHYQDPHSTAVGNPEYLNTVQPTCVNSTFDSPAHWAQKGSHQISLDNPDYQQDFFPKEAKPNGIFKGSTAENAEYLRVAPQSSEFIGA
Experiment [11] deals with Follistatin-related protein 3 (Homo sapiens) (UniProt O95633). Briefly: FSTL3 binders on small-molecule microarrays, primary screen, biochemical, small-molecule microarray, 635 nm fluorescence (AID 1105).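 Further: score merges emission near 667 nm and signal to noise per printed spot across three slides.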 Conditions: FSTL3 binding, higher = more signal.
Sequence of Follistatin-related protein 3 (Homo sapiens) (O95633 whole entry, looked up): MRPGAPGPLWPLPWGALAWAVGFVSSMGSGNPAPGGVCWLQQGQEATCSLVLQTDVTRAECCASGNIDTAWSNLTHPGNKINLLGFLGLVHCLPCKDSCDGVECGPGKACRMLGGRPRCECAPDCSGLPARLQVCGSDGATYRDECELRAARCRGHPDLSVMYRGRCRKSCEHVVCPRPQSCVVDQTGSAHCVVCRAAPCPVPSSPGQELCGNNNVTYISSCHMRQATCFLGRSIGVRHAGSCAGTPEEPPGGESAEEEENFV
The target in experiment [12] is Dickkopf-related protein 1 (Homo sapiens) (UniProt O94907). Kind of experiment: DKK1 binders on small-molecule microarrays, primary screen, biochemical, small-molecule microarray, 635 nm fluorescence scan (AID 1106).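 Further: score merges emission near 667 nm with signal to noise over three replicate slides.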 To be noted: DKK1 binding, higher = more signal.
Sequence of Dickkopf-related protein 1 (Homo sapiens) (O94907 whole entry, looked up): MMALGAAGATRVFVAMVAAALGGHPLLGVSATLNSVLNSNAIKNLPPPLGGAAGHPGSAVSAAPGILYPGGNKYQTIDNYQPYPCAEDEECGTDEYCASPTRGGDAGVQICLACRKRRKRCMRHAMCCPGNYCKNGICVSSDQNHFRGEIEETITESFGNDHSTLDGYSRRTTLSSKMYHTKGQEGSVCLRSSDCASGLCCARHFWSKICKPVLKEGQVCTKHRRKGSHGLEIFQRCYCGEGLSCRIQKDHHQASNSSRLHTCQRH
The subject of experiment [13] is Inhibin beta A chain (activin A). Briefly: INHBA (activin A) binders on microarrays, primary screen, biochemical, small-molecule microarray, 635 nm fluorescence scan (AID 1107).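 Further: mouse activin A protein probed at 4.33 µg/mL on printed slides; score merges bound-protein fluorescence near 667 nm with spot signal-to-noise.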 Conditions: small-molecule microarray binding, higher = more signal.
For experiment [14], the system named is Human papillomavirus type 1a protein E7 (residues 44-93). Briefly: HPV1a E7 fragment binders on microarrays, primary screen, biochemical, small-molecule microarray, residues 44-93, 635 nm fluorescence (AID 1108).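 Further: E7 fragment applied at 1 µg/mL in TBST for 1 h at 4 C; score combines spot fluorescence with its signal to noise ratio.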 Conditions: small-molecule microarray binding, fluorescence 635 nm; higher = more signal.
Experiment [15] can be described thus: modulators of HCV replicon luciferase signal, primary screen, HCV replication inhibitor project, Huh7 cells, luciferase reporter (AID 1109).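 Further: huh7 hepatoma cells harbouring a luciferase neomycin HCV replicon reporter; luciferase luminescence as measure of HCV replicon replication; test concentration not given here.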 To be noted: 48 h, higher = more signal.
For experiment [16], the target named is Left-right determination factor 2 (Homo sapiens) (UniProt O00292). Briefly: LEFTY2 binders on small-molecule microarrays, primary screen, biochemical, small-molecule microarray, 635 nm fluorescence scan (AID 1110). To be noted: LEFTY2 binding, higher = more signal.
Sequence of Left-right determination factor 2 (Homo sapiens) (O00292 whole entry, looked up): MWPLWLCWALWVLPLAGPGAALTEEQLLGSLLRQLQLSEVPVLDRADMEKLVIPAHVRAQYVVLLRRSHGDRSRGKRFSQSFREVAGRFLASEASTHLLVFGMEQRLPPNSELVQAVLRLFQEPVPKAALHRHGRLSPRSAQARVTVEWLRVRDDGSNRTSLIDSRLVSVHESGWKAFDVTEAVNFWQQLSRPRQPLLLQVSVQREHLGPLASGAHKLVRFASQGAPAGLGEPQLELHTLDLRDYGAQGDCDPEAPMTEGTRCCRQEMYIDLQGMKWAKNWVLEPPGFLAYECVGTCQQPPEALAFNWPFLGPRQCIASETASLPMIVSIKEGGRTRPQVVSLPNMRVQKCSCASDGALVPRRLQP
For experiment [17], the target named is Calmodulin-1 (Homo sapiens) (UniProt P0DP23). Briefly: CALM1 binders on microarrays, EGTA buffer, profiling panel, biochemical, small-molecule microarray, Cy5-labelled CALM1 (AID 1111).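 Further: labelled calmodulin applied in Tris saline Tween buffer holding calcium plus EGTA and DTT.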 Conditions: Cy5-CALM1 binding fluorescence, higher = more signal.
Experiment [18] shares this target. Briefly: calcium-bound CALM1 binders on microarrays, profiling panel, artefact control for SMM control-protein annotation, biochemical, small-molecule microarray, Cy5-labelled CALM1, plus calcium (AID 1112).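 Further: score merges spot fluorescence with signal to noise from triplicate slides.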 To be noted: Cy5-CALM1 binding fluorescence, higher = more signal.
Experiment [19] can be described thus: small-molecule microarray binders of probe aWnt5a, primary screen, biochemical, biotinylated probe, 635/667 nm fluorescence (AID 1113).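 Further: score merges 667 nm fluorescence intensity with signal-to-noise per printed feature.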 To be noted: higher = more signal.
Experiment [20] can be described thus: small-molecule microarray binders of probe aShh, primary screen, biochemical, biotinylated probe, 635/667 nm fluorescence (AID 1114).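 Further: probe is biotin-labelled aShh protein from a stem cell growth factor screen; measures binding of labelled protein to compounds printed on the slide; score merges feature fluorescence at 667 nm with signal-to-noise.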 To be noted: higher = more signal.

Sequence of Fibroblast growth factor 10 (Homo sapiens) (O15520 whole entry, looked up): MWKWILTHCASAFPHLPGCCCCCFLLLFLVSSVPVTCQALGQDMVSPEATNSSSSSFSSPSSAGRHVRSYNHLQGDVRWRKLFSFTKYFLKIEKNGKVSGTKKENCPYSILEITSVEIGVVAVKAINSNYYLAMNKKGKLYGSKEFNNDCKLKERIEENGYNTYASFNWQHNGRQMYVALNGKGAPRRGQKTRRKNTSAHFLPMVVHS

In the case of `C=CC[C@@]1(C(=O)NCc2ccccc2)N=C(c2ccc(OCCCO)cc2)O[C@@H]1c1ccccc1`, the composite z-score in experiment [1] was -0.469; in experiment [2], 0.311; in experiment [3], -0.147; in experiment [4], 1.54; in [5], 0.787; in [6], 1.31. Besides, the composite z-score in [8] was -0.28; in experiment [9], 0.659; in experiment [10], -1.08; in experiment [11] it was -0.571; in experiment [12] it was -0.918; in experiment [13], 0.997. Also, the composite z-score in experiment [14] is 0.483; in [16] it was -0.762; in [17], 1.68; in experiment [18] it was 0.369; in experiment [19], -0.101; in experiment [20] it was 0.123. Further, the z-score is -1.19 (inactive) in experiment [7] and -3.03 in [15].
For `C=C1C=C(Br)C2(OCCCO2)[C@H]2OC12` (stereo not given in full), the composite z-score is 0.104 in [1]; 0.0347 in experiment [2]; -0.076 in experiment [3]; 0.313 in [4]; -0.118 in experiment [5]; -0.533 in [6]. The composite z-score in [8] is 0.125; in [9], 0.259; in [10], 0.442; in [11], 0.322; in experiment [12], 0.536; in experiment [13], 0.831. Also, the composite z-score in [14] was -0.524; in experiment [16] it was 0.333; in [17] it was -0.367; in experiment [18] it was -0.755; in [19] it was -0.176; in [20], 0.0684. Besides, the z-score is -0.0861 (inactive) in [7] and 1.38 in experiment [15].
Turning to `C[N+](C)(C)CCCC[C@@H]1NC(=O)[C@H]2C[C@@H](C(=O)NCCCCCN)[C@@H](c3cccc(OCCO)c3)N2C1=O`, the composite z-score in experiment [1] was 0.387; in [2], 0.526; in experiment [3] it was 0.162; in experiment [4] it was 1.19; in experiment [5], 1.23; in [6] it was 1.02. Moreover, the composite z-score in [8] is 0.837; in experiment [9], 0.985; in experiment [10], -0.0784; in experiment [11], 0.564; in experiment [12] it was 0.044; in experiment [13], 1.63. Moreover, the composite z-score in experiment [14] is 1.2; in experiment [16], -1.17; in experiment [17] it was 1.3; in experiment [18], 0.767; in experiment [19], 0.133; in [20] it was 0.302. Moreover, the results for the z-score in [7] and in [15] were -1.82 (inactive) and -0.295, respectively.
Take `C=CC[C@@H](OC(=O)Nc1ccc(SC)cc1)c1ccc(OCCO)cc1`: the composite z-score in experiment [1] is -1.07; in [2], -0.525; in experiment [3] it was -0.204; in [4], 1.28; in experiment [5] it was 0.271; in experiment [6], 1.29. Also, the composite z-score in experiment [8] was 0.0292; in experiment [9], -0.381; in [10], -1.4; in experiment [11], -0.805; in [12], -1.42; in [13], -0.148. Moreover, the composite z-score is -0.318 in [14]; -0.952 in [16]; -0.0326 in experiment [17]; 0.835 in [18]; -0.208 in experiment [19]; 0.358 in experiment [20]. Further, the results for the z-score in experiment [7] and in experiment [15] were -1.83 (inactive) and 2.1, respectively.
Consider `O=C(NCC(F)(F)F)[C@@H]1c2ccccc2C(=O)N(C2Cc3ccccc3C2)[C@H]1c1ccc(CO)cc1`, for which the composite z-score in experiment [1] was -1.29; in experiment [2], -0.844; in [3] it was -0.129; in [4], 0.23; in experiment [5], 0.621; in experiment [6], 0.715. For the same compound, the composite z-score was -0.691 in experiment [8]; -0.605 in experiment [9]; -0.621 in [10]; -0.584 in [11]; -0.808 in experiment [12]; 1.03 in experiment [13]. Further, the composite z-score in experiment [14] is -1.07; in [16], -1.21; in experiment [17] it was 0.342; in experiment [18], 1.14; in [19], -0.129; in experiment [20], 0.267. Moreover, the z-score was -0.658 (inactive) in [7] and -0.561 in experiment [15].
Take `CO[C@H]1O[C@H](CO)[C@@H](OC(=O)Nc2ccccc2)[C@H](OC(=O)Nc2ccccc2-c2ccccc2)[C@@H]1OC(=O)Nc1ccccc1-c1ccccc1`: the composite z-score turned out to be 0.926 in experiment [1]; 1.06 in experiment [2]; 0.423 in experiment [3]; 1.36 in experiment [4]; 0.318 in experiment [5]; 0.464 in experiment [6]. Moreover, the composite z-score in [8] worked out at 1.19; in [9] it was 1.32; in experiment [10] it was 0.561; in experiment [11] it was 1.16; in experiment [12], 0.621; in experiment [13] it was 0.522. For the same compound, the composite z-score stood at 0.781 in experiment [14]; 0.986 in experiment [16]; 1.95 in experiment [17]; 0.357 in [18]; 0.131 in [19]; 1.85 in experiment [20]. In addition, the results for the z-score in [7] and in experiment [15] were -1.05 (inactive) and -3.09, respectively.
